Bioassay records deposited in PubChem BioAssay by National Center for Advancing Translational Sciences (NCATS).
Shown are actives, neighbours in structure and some others; about 12% of the full set was active somewhere.
SARS PLP yeast: blocks SARS-CoV papain-like protease in a yeast assay | S. cerevisiae expressing SARS-CoV PLpro, growth rescue | Potency, µM (highest dose often 32.9 µM), most hits filed as activators | 330,000 compounds, 0.19% hits; note: nearly all actives have a fitted effect of over 55% in size
NS1 inh: inhibitors of influenza NS1 protein function | 270,000 compounds, 0.4% hits | AID 2326 | Potency, µM (highest dose often 46.1 µM); note: actives are rising curves; nearly all actives have a fitted effect of over 50% in size
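Compounds were scored for reversing the slow growth caused by influenza A NS1 in S. cerevisiae, measured by optical density at 600 nm. Assay medium contained 2% galactose at pH 6.0; NS1-free yeast of the same strain were the positive control.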
Shiga toxin inh: inhibitors of Shiga toxin in Vero cells; Vero cells, Shiga toxin protein synthesis inhibition reporter; inhibition, % at 38.7 µM; 290,000 compounds, 9.2% hits; in the data active = inhibition mostly above about 28%, no sharp cut-off; inactive = mostly below about 43%
Cycloheximide cs: counter-screen for Shiga toxin inhibitors: cycloheximide protein synthesis inhibition | cell reporter, cycloheximide protein synthesis inhibition counterscreen | max response, % | 300,000 compounds, 12% hits; in the data active = max response mostly above about 13%, no sharp cut-off; inactive = mostly below about 14%; note: read at 38.3 µM for the half of the compounds with a filed dose
Large screens that a line does not name were inactive. Unless noted, calls come from the whole dose curve.

Cc1cccc(NC(=S)NN(Cc2ccccc2)c2ccccc2)c1C	none
CC(C)c1ccc(NC(=S)NN2CCN(C)CC2)cc1	none
CCC1(CC)NC(=O)N(CC(=O)Nc2ccc(S(=O)(=O)N3CCOCC3)cc2)C1=O	none (no result: NS1 inh)
CCc1ccc(NC(=O)[C@H](Cc2c[nH]c3ccccc23)NC(=O)[C@@H]2Cc3ccccc3CN2)cc1	Shiga toxin inh 28.3
CCOC(=O)c1csc(NC(=O)c2ccccc2)n1	Shiga toxin inh 129, Cycloheximide cs 49
O=c1c2c(nc3cc(-c4ccc(Cl)cc4)[nH]n13)CCS2	Cycloheximide cs 50.7
O=C(COC(=O)c1ccccc1C(=O)c1ccccc1)Nc1ccc(SC(F)F)cc1	Cycloheximide cs 20
CN(C)CCC(=O)[C@@]1(O)CC[C@H]2[C@H]3CC=C4C[C@@H](O)CC[C@]4(C)[C@H]3CC[C@]21C	none (no result: SARS PLP yeast, Shiga toxin inh, Cycloheximide cs)
COC(=O)[C@@]1(Cc2ccc(OC)cc2)[C@H]2c3cc(C(=O)N4CCCC4)n(CCc4c[nH]c5ccc(O)cc45)c3C[C@H]2CN1C(=O)c1ccccc1	NS1 inh inconclusive
COc1cccc(NC(=O)c2ccccc2-c2nc(-c3ccccc3)no2)c1	Cycloheximide cs 19
O=C(CSc1ccccc1)Nc1ccccc1C(=O)O	Shiga toxin inh 87.5, Cycloheximide cs 27.1 (no result: SARS PLP yeast)
O=C(Cc1ccc(Br)cc1)N/N=C/c1ccc(-c2cccc(C(=O)O)c2)o1	Shiga toxin inh 102, Cycloheximide cs 31
CN1CCN(c2nc(-c3ccccc3O)nc3ccccc23)CC1	none
Nc1nc(N)nc(-c2ccccc2)n1	none
CCCCC(=O)N/N=C(C)/C=C/c1ccccc1F	Shiga toxin inh 63, Cycloheximide cs 29 (no result: NS1 inh)
COc1ccccc1OCC(=O)NNC(=O)c1cccs1	none
CC(=O)Nc1ccc(S(=O)(=O)NNC(=S)NCC2CCCO2)cc1 (centres undefined)	none
CCOC(=O)c1sc(N(Cc2ccccc2)C(=O)COC(=O)c2ccc(O)cc2)nc1C	none
C=CCn1c(C)cc(C(=O)Cn2nc(C(=O)O)c3ccccc3c2=O)c1C	Shiga toxin inh 55.7, Cycloheximide cs 31.6
COc1ccc(/C=N/n2cc(-c3ccccc3)nc2N)cc1	Shiga toxin inh 42.8, Cycloheximide cs 28.4
CCCCCCC(=O)Nc1ccc(Cl)cn1	Shiga toxin inh 100, Cycloheximide cs 32 (no result: SARS PLP yeast)
Cn1cnc2cc(NCc3ccccc3O)ccc21	Shiga toxin inh 114, Cycloheximide cs 61
CCOC(=O)C(C)Sc1cnccn1 (centres undefined)	none
C/C(=N\NC(=O)c1ccco1)c1ccc(NC(=O)C(F)(F)F)cc1	Shiga toxin inh 61, Cycloheximide cs 57
